Reference: PubChem BioAssay (NCI)
Compounds without any hit were thinned out: in the full panel of roughly 79,000, 15% have a hit. Calls of active or inactive are those of the source. Rule as the data show it: active = growth inhibition above about 70%; inactive = the rest.

What was measured:
[1] = NCI Yeast Anticancer Drug Screen. Data for the rad50 strain (AID 155);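 also: 0% = growth of vehicle-only cultures of the same strain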; settings: S. cerevisiae rad50 strain growth inhibition; at 50.0 µM; active compounds read high
Summary of the method: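 Cells are treated with compound, grown, and their growth is then scored against vehicle-only cultures of the same repair-deficient yeast strain.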

[2] = NCI Yeast Anticancer Drug Screen. Data for the mec2-1 strain (AID 157); settings: S. cerevisiae mec2-1 strain, at 50.0 µM, active compounds read high
Summary of the method: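 Compounds were applied to mec2-1 yeast cells. Their growth was then compared with that of vehicle-treated cultures to give growth inhibition.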

[3] = NCI Yeast Anticancer Drug Screen. Data for the sgs1 mgt1 strain (AID 161);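 also: 0% = growth of cultures given vehicle only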; settings: S. cerevisiae sgs1 mgt1 strain, at 50.0 µM, active compounds read high
Summary of the method: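 Yeast cells carrying a defined DNA-repair defect were exposed to test compounds. Growth inhibition was measured relative to vehicle-treated controls.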

[4] = NCI Yeast Anticancer Drug Screen. Data for the cln2 rad14 strain (AID 165);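 also: 0% = growth equal to vehicle treated cultures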; settings: S. cerevisiae cln2 rad14 strain, at 50.0 µM, active compounds read high
Summary of the method: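 Strain: cln2 rad14 yeast, altered in cell cycle control and DNA damage repair. Read-out: growth inhibition vs vehicle.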

[5] = NCI Yeast Anticancer Drug Screen. Data for the bub3 strain (AID 167); settings: S. cerevisiae bub3 mutant strain, at 50.0 µM, active compounds read high
Summary of the method: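 Part of a panel of yeast mutants defective in DNA damage repair or cell cycle regulation. Each strain is grown with compound, and inhibition is calculated relative to solvent-treated cultures.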

[6] = NCI Yeast Anticancer Drug Screen. Data for the mlh1 rad18 strain (AID 175); settings: S. cerevisiae mlh1 rad18 strain growth inhibition; at 50.0 µM; active compounds read high
Summary of the method: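 A repair-deficient yeast strain is exposed to test compound, and growth is scored relative to vehicle-treated controls.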

Measured: growth inhibition

N#CC(CCc1ccc([N+](=O)[O-])cc1)(CCc1ccc([N+](=O)[O-])cc1)C(N)=O
inactive: [1] 38.4% | [2] 19.4% | [3] 35.9% | [4] -14.2% | [5] 24.9% | [6] 49.2%

Cc1ccc2nc(N=C(N)N)[nH]c2c1
inactive: [1] -16.5% | [2] -33.1% | [3] 2.75% | [4] 1.1% | [5] -14.3% | [6] -12.6%

NC(N)=NCc1ccc2c(c1)OCO2
inactive: [1] -28.4% | [2] -2.95% | [3] -1% | [4] 10.1% | [5] -10.9% | [6] -34.1%

Cc1ccc2c(c1)c(C)c(C)c(=O)n2C
inactive: [1] 21.2% | [2] -8.7% | [3] -1.5% | [4] 13.2% | [5] 1.9% | [6] 10.1%

COC(=O)CC(CC(=O)OC)N1CC=CC1
inactive: [1] -12.9% | [2] 10.5% | [3] -5.95% | [4] -15.1% | [5] 5.35% | [6] 31.6%

Cc1cc(=O)c2cc3ccc4cccc5ccc(c2[nH]1)c3c45
inactive: [1] -12.6% | [2] -8.35% | [3] -10.1% | [4] -24.3% | [5] -6.85% | [6] -5.85%

Cn1nnnc1CCO
inactive: [1] -9.45% | [2] 7.05% | [3] -13.4% | [4] -0.55% | [5] 2.9% | [6] -8.55%

CCN(CC)C1=Nc2ccccc2N(c2ccccc2)C(SC)=C1
inactive: [1] -1.4% | [2] -6.9% | [3] 6.15% | [4] -6.45% | [5] 2.25% | [6] 14.5%

CC1=c2c(oc3cc(O)c(Nc4c(C)cc(O)cc4O)c(C)c23)=CC(=O)C1=Nc1c(C)cc(O)cc1O
inactive: [1] 17.9% | [2] 7.8% | [3] 0.45% | [4] -2.3% | [5] -35% | [6] 18.4%

NC1=NC(=S)CS1
inactive: [1] 0.95% | [2] -3.85% | [3] -12.3% | [4] -42.1% | [5] 16.7% | [6] 9.35%

c1ccc2c(c1)NCCOCCNc1ccccc1OCCNCCO2
inactive: [1] -1.5% | [2] 36.5% | [3] 14.1% | [4] -4.1% | [5] 30.1% | [6] 6.75%

O=C(O)C1C2C=CC(O2)C1C(=O)Nc1ncccn1 (stereo not drawn)
inactive: [1] -0.65% | [2] -33.9% | [3] -14.4% | [4] -23.3% | [5] -35.4% | [6] -3.6%

Cc1cc(Cl)ccc1OCC(=O)OCCBr
inactive: [1] 3.55% | [2] 17.9% | [3] 5.35% | [4] -23.2% | [5] -22.9% | [6] -8.15%

CNCc1ccccc1
inactive: [1] -1.25% | [2] -2.8% | [3] -21% | [4] -23% | [5] -19.8% | [6] -3.4%

ON=C(c1ccccc1)c1ccccc1
inactive: [1] -0.15% | [2] -3.8% | [3] -2.05% | [4] -7.2% | [5] -1.95% | [6] -2.95%

COc1ccc(CC(=O)OCCCl)cc1OC
inactive: [1] -17% | [2] -22.4% | [3] 3% | [4] -26.4% | [5] 44.1% | [6] -20.7%

CCOC1CCCCO1 (stereo not drawn)
inactive: [1] -24.5% | [2] -4.1% | [3] -13.4% | [4] 9.4% | [5] -13.8% | [6] -8.1%

CC1(C)N=C(/C=N/O)C(C)(C)N1O
inactive: [1] 6.65% | [2] 0.55% | [3] 6.15% | [4] 6.3% | [5] -4.95% | [6] -18.7%

CC1(C)CCCc2c(-c3ccccc3)cc3c4[nH]c5ccccc5c4cc[n+]3c21
inactive: [1] 23.6% | [2] -5.4% | [3] 11.1% | [4] 3.65% | [5] -2.5% | [6] 7%

CCOP(=O)(OCC)OCCCCn1cnc2c1c(=O)n(C)c(=O)n2C
inactive: [1] -32% | [2] -9.4% | [3] -15.7% | [4] -38% | [5] -2.65% | [6] -3.1%

O=S(=O)(Nc1cc(Cl)c(NS(=O)(=O)c2ccccc2)c(S(=O)(=O)c2ccccc2)c1Cl)c1ccccc1
active: [3] 73.5% | [4] 71.8%
inactive: [1] 58.2% | [2] 62.4% | [5] 65.3% | [6] 65%

Clc1ccc(CNc2ncnc3nc(Cl)[nH]c23)cc1
inactive: [1] -14.4% | [2] -14.9% | [3] -4.6% | [4] -41.2% | [5] -10.2% | [6] -23.9%

COc1cc(/C=C/C(=O)OCC23CC[C@@]4(C(=O)O)CCC(C)[C@H](C)C4C2=CCC2[C@@]4(C)CC[C@H](O)C(C)(C)C4CC[C@]23C)ccc1O (stereo partly drawn)
inactive: [1] 20.2% | [2] 9.95% | [3] 26.6% | [4] 4.85% | [5] -1.6% | [6] 6.9%

O=C(O)COc1ccccc1OCC(=O)O
inactive: [1] 17.4% | [2] 7.3% | [3] -8.6% | [4] 0.6% | [5] -0.1% | [6] 1.2%

O=C(c1ccccc1)C1CCCCN1C(=O)c1ccccc1 (stereo not drawn)
inactive: [1] -13.8% | [2] -8.3% | [3] -4.6% | [4] -17.3% | [5] 27.9% | [6] -21.9%

CCN(CC)CCCNc1c2c(nc3c(OC)cccc13)CCCC2
inactive: [1] -38.4% | [2] 10.7% | [3] -6.7% | [4] -41.6% | [5] 5.95% | [6] -2.45%

COC(=O)C1C(C(=O)OC)C2(C)C(=O)C1(C)C(c1ccccc1)=C2c1ccccc1 (stereo not drawn)
inactive: [1] -0.7% | [2] 2.55% | [3] -5.4% | [4] -12.3% | [5] 1.15% | [6] 5.15%

Cc1ccc(/C=N/NS(=O)(=O)c2ccc(/C=C3\NC(=O)NC3=O)cc2)cc1
inactive: [1] -16.8% | [2] -6.1% | [3] -31.4% | [4] -6.55% | [5] -41.2% | [6] 1.75%

N=C1N=Nc2nc(CC(=O)c3ccc(Cl)cc3Cl)c(O)n21
inactive: [1] -9.8% | [2] -8.35% | [3] 1.05% | [4] -31.5% | [5] -11.8% | [6] -37.6%

S=C(Sc1nc2ccccc2[nH]1)Sc1nc2ccccc2[nH]1
inactive: [1] 16.9% | [2] -4.05% | [3] 10.2% | [4] -34.9% | [5] 8.95% | [6] 24.6%

CCc1nc(N)nc(N)c1-c1ccc2nnn(O)c2c1
inactive: [1] -11.8% | [2] -7.45% | [3] -4.8% | [4] -40% | [5] 0% | [6] -3.1%

CC(C)CC([N+](C)(C)C)P(=O)([O-])O (stereo not drawn)
inactive: [1] -4.4% | [2] 1.6% | [3] -4.7% | [4] -9.2% | [5] 20.9% | [6] -3.5%

Clc1c(-c2ccccc2)oc2nc3ccccc3nc12
inactive: [1] 13.9% | [2] 6.85% | [3] 13.6% | [4] 21.6% | [5] -1.55% | [6] 26.2%

CCC(CCC(=O)c1ccccc1)[N+](=O)[O-] (stereo not drawn)
inactive: [1] -3.65% | [2] -14.8% | [3] -5.7% | [4] -8.5% | [5] 13.8% | [6] 7.2%

CCOC(=O)c1cc(OC(C)=O)c2ccccc2c1
inactive: [1] 26.9% | [2] 9.2% | [3] 41.5% | [4] 15.8% | [5] 61.5% | [6] 41.5%

Cn1c(=O)n2n(c1=O)[C@@H](c1ccccc1)[C@H]2c1ccccc1
inactive: [1] 29.8% | [2] -45.4% | [3] -9.85% | [4] -5.85% | [5] 20.2% | [6] -59.3%

COC1OC2COc3ccccc3OC2C2C1N2C(N)=S (stereo not drawn)
inactive: [1] 3.4% | [2] 22.5% | [3] 16.7% | [4] 1.65% | [5] 19.4% | [6] 12.9%

Cc1ccc(NC(=O)c2cc3c(cc2Cl)Sc2nccn2S3(=O)=O)cc1
inactive: [1] 21.7% | [2] 11.3% | [3] 12.7% | [4] -25.9% | [5] 11.4% | [6] 39.1%
